The results in this text go back to PubChem BioAssay (NCATS).

Records with an inconclusive call do not appear. A number with no mark means an inactive call. Activity calls are given as the source filed them. Calls follow the shape of the dose curve; as a rule, active = well fitted cell-killing curve with a large enough effect; inconclusive = small, poorly fitted or top-dose-only effect; inactive = flat fitted curve, though single readings scatter.
Potency is read from the fitted curve at half-maximal effect.

The test can be described thus: qHTS of pediatric cancer cell lines to identify multiple opportunities for drug repurposing: Primary screen for U-2 OS cells (AID 1347096). Also: nearly all actives have a fitted effect of over 50% in size.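 As to activity change, negative = cytotoxic: plate controls were DMSO wells for no effect and bortezomib positive control wells for full effect.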 Particulars: U-2 OS viability, CellTiter-Glo luminescence, 48 h; series mostly up to 46 µM; activity change, negative = cytotoxic: at the top concentration. The gist of the method: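 Cells (500-1,000/well) in growth media were settled 5 h at 37 degrees C, then given compounds for 48 h. Viability was read as CellTiter-Glo luminescence. Primary runs used MIPE at 11 points (0.78 nM-46 µM) and NPC at 8 points (0.59 nM-46 µM); follow-ups used 11 points.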
Take `NC(Cc1ccc(Cl)cc1)C(=O)O` (centres undefined): the activity change, negative = cytotoxic was 18.1% [at 0.597 µM].

As to `CCCCCN(CCCCC)C(=O)C(CCC(=O)O)NC(=O)c1ccc(Cl)c(Cl)c1` (centres undefined), the “activity change, negative = cytotoxic” value was 10%. On the same count and under the same terms, the result for `CCO/C([O-])=N/c1c[n+](N2CCOCC2)no1` reads -3.71%; that for `CCN(CC)CCOCCOC(=O)C1(c2ccccc2)CCCC1`, 6.17%; that for `CSc1ccc(C(=O)c2[nH]c(=O)[nH]c2C)cc1`, 4.94%. On the same count and under the same terms, the result for `CCn1cc(C(=O)O)c(=O)c2cc3c(cc21)OCO3` reads -2.71% [at 16.1 µM]; that for `CC(=O)[C@@]1(O)CC[C@H]2[C@@H]3CCC4=CC(=O)CC[C@]4(C)[C@H]3CC[C@@]21C`, -5.67%; that for `CN(C)CCN(Cc1cccs1)c1ccccn1`, 6.12%. Turning to `CC(C)(C)NCC(O)c1cc(O)cc(O)c1` (centres undefined), the “activity change, negative = cytotoxic” value is -1.66%.

`CN(C)C(=O)Oc1cccc([N+](C)(C)C)c1`: the “activity change, negative = cytotoxic” value is 17.3%. In the case of `COc1ccc(CN(CCN(C)C)c2ccccn2)cc1`, the “activity change, negative = cytotoxic” value was -1.73%. Still for that read-out and setting: for `O=c1[nH]c(=O)n([C@H]2C[C@H](O)[C@@H](CO)O2)cc1Br` the value was 26.9%.

With `C[C@]12C=CC(=O)C=C1CC[C@H]1[C@@H]3C[C@@H](O)[C@](O)(C(=O)CO)[C@@]3(C)C[C@H](O)[C@@]12F`, the “activity change, negative = cytotoxic” value is 3.36%. On the same count and under the same terms, the result for `CNCCCN1c2ccccc2CCc2ccccc21` reads -13.8%; that for `CCCNC(C)C(=O)Nc1ccccc1C` (centres undefined), 14.6%; that for `CC(N=C(NC#N)Nc1ccncc1)C(C)(C)C` (centres undefined), -5.19%. Regarding `CC(=O)[C@]1(O)Cc2c(O)c3c(c(O)c2[C@@H](O[C@H]2C[C@H](N)[C@H](O)[C@H](C)O2)C1)C(=O)c1ccccc1C3=O`, the Potency was 6.68 µM (active).

With `NC/C=C/C(=O)O`, the “activity change, negative = cytotoxic” value is 9.55%. As for `Nc1c2c(nc3ccccc13)CCCC2O` (centres undefined), the “activity change, negative = cytotoxic” value was 16.3%.
